High-throughput results as filed in PubChem.
Mdm2-MdmX inh = inhibitors of human Mdm2/MdmX interaction; 330,000 tested, 3% active; SaOS-2 split-luciferase Mdm2/MdmX complementation, luminescence; inhibition, % at 8 µM; O15151+Q00987;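 active = inhibition of at least 50% at 8 µM in the primary screen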
Target sequence (O15151 whole entry, looked up): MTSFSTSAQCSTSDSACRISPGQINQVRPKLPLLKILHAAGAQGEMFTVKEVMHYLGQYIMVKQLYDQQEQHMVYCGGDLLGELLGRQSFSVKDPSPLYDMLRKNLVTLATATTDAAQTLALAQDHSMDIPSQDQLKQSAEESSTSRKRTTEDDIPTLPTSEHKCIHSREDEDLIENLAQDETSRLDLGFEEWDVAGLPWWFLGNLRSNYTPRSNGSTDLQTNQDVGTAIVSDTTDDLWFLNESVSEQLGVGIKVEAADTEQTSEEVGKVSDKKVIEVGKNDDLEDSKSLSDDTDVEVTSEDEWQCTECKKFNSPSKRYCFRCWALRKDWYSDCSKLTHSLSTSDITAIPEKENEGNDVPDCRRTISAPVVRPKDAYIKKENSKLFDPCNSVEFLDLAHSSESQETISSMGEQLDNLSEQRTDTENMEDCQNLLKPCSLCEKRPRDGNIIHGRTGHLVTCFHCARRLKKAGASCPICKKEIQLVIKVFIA
Target sequence (Q00987 whole entry, looked up): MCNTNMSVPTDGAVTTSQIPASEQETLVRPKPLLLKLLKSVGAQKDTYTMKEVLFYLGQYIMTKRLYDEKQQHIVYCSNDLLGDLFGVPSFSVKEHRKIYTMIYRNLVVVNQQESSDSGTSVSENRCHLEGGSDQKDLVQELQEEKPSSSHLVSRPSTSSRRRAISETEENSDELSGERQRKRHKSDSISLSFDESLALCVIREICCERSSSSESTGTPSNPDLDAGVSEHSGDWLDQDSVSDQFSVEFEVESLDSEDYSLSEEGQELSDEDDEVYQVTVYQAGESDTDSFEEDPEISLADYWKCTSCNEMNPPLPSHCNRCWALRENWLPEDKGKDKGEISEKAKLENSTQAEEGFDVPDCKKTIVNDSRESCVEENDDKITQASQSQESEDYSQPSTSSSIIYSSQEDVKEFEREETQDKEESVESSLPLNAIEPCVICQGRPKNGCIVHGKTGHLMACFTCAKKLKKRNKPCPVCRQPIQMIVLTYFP
Beta apoptosis = beta cell apoptosis inhibition | INS-1E cytokine-induced death, ATP luminescence, 48 h; percent of positive-control rescue, neutral wells zero | protection from apoptosis, % (no concentration beside the values) | 300,000 tested, 0.8% active;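 active = Every replicate reaches about 75%, or at least half do and their mean reaches it too, limit read from the data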;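 note: higher means more ATP so stronger rescue from cytokine killing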
MPTP block = blocks calcium-induced mitochondrial swelling; inhibition, % at 10 µM; 360,000 tested, 1.4% active; AID 602449; isolated mouse mitochondria, Ca2+ swelling absorbance, 30 min;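 active = inhibition of 50% or more, scaled per plate between neutral and stimulator controls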
Calb FLC = C. albicans growth modulation with fluconazole; C. albicans CaCi-2 (fluconazole-resistant clinical isolate) + fluconazole, Alamar Blue growth, 48 h; growth inhibition, % (concentration not given with the values); 300,000 tested, 0.57% active;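 active = growth inhibition above about 58% in most replicates, limit read from the data, passing the limit was not always enough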;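 note: all wells also contain fluconazole at 8 µg/ml as a sub-toxic cotreatment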
CSC inhib = blocks cancer stem cells | cancer stem cell-like cells viability, luminescence | inhibition, % at 7.5 µM | 300,000 tested, 1.1% active | AID 2717; in the data active = inhibition above about 75%; tested in HMLE shEcad cells
SKKanGAS inh = inhibitors of SKKanGAS S. pyogenes growth in kanamycin (SK-promoter or general growth effect) | BacTiter-Glo, 6 h | inhibition, % at 7.5 µM | 300,000 tested, 1.3% active | AID 1662;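 active = mean replicate score, as percent of positive control median, at least 50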;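 note: strain carries kanamycin resistance gene driven by streptokinase promoter and grows in 40 µg/ml kanamycin; loss of luminescence reflects streptokinase promoter inhibition or plain growth inhibition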
Mdm2-MdmX conf = confirmation of human Mdm2/MdmX interaction inhibitors. inhibition, % at 8 µM. shares compounds with Mdm2-MdmX inh. Mdm2-MdmX binding, luminescent assay. 10,000 tested, 55% active; in the data active = inhibition above about 40%
FLuc counter = full-length luciferase inhibition in Mdm2/MdmX counter-screen. shares compounds with Mdm2-MdmX inh. AID 504607. inhibition, % at 8 µM. SaOS-2 full-length luciferase counterscreen, luminescence. 6,200 tested, 77% active;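 active = mean inhibition at 8 µM reaching about 37%, which flags the compound as non-specific, limit read from the data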;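 note: p53-null SaOS-2 cells with luciferase driven by a doxycycline-inducible promoter; compound on cells about two nights before reading with doxycycline added after day one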
Of the large screens only hits and unclear results are named; the others gave an inactive call (follow-up assays come after a bar, where shown). A selection: hits, their analogues and other compounds. The true share with any hit is near 5.4%.

CC1=NN2C(=N)/C(=C\c3cc(C)n(-c4cccc(C)c4)c3C)C(=O)N=C2S1	none (no result: Beta apoptosis)
N/C(CCS(=O)(=O)c1ccc(Cl)cc1)=N\OC(=O)c1ccc(Cl)cc1	Mdm2-MdmX inh 55 | Mdm2-MdmX conf inactive
C[C@@H]1CN([C@@H](C)CO)C(=O)c2cc(NC(=O)Nc3ccc(F)cc3)ccc2O[C@@H]1CN(C)Cc1ccc(Oc2ccccc2)cc1	Mdm2-MdmX inh 94, CSC inhib 137 (no result: Calb FLC, SKKanGAS inh) | Mdm2-MdmX conf inactive
CCOC(=O)c1ccc(NC(=O)c2nc[nH]c2C(=O)NCCNC(=O)c2[nH]cnc2C(=O)Nc2ccc(C(=O)OCC)cc2)cc1	Mdm2-MdmX inh 100, CSC inhib 122 (no result: Calb FLC, SKKanGAS inh) | Mdm2-MdmX conf 41 | FLuc counter 81
Cc1ccc(NC(=O)CSc2ccc(-c3ccccn3)nn2)cc1F	Mdm2-MdmX inh 53 | Mdm2-MdmX conf 46 | FLuc counter 47
CCOCc1c(C(=O)NC2=Nc3ccccc3NC(CC)=C2C(=O)OCC)oc2ccccc12	Mdm2-MdmX inh 69 | Mdm2-MdmX conf 73 | FLuc counter 65
Cc1ccccc1-c1cc2nc(NCCCN(C)C)n(C)c(=O)c2s1	none (no result: Mdm2-MdmX inh, Beta apoptosis, Calb FLC, CSC inhib, SKKanGAS inh)
O=C(NC1CCCCC1)c1ccc(-c2ccccc2F)o1	none (no result: Calb FLC, SKKanGAS inh)
CCOC(=O)c1c(NC(=S)Nc2ccccc2)sc2c1CC(C)(C)SC2	none
CC(C)n1cnc2c(NCc3ccccc3)cc(N[C@H](C)CO)cc21	Mdm2-MdmX inh 74, Beta apoptosis 114, CSC inhib 124 (no result: Calb FLC, SKKanGAS inh) | Mdm2-MdmX conf 79 | FLuc counter 52
Cc1ccc(NC(=S)N(C)C(c2ccccc2)c2ccccc2)cc1C	Mdm2-MdmX inh 59.0 | Mdm2-MdmX conf inactive
CC(=O)n1cc([C@@H]2C=C(C(=O)NCc3ccccc3)O[C@H](OCc3ccc(CO)cc3)C2)c2ccccc21	none
COC(=O)c1ccccc1NC1=C/C(=N\S(=O)(=O)c2cccs2)c2ccccc2C1=O	Mdm2-MdmX inh 100.2, Beta apoptosis 96.1, CSC inhib 102.2 | Mdm2-MdmX conf 79.2 | FLuc counter 58.1
Cc1ccc(C)c(NC(=O)c2nc(-c3ccccc3)n(-c3ccccc3)n2)c1	none
CCOC(=O)c1ccccc1NC(=O)CSc1ccc(-c2ccccn2)nn1	Mdm2-MdmX inh 75 | Mdm2-MdmX conf 77 | FLuc counter 36
Cc1cc(/C(N)=N/OC(=O)Nc2ccccc2)no1	none (no result: Beta apoptosis)
O=C(Nc1ccc(N2CCN(C(=O)c3cccs3)CC2)cc1)c1ccco1	none
Cc1cccc(/C(N)=N/OC(=O)N2CCOCC2)c1	Mdm2-MdmX inh 85.9 | Mdm2-MdmX conf 48.7 | FLuc counter 105.3
O=[N+]([O-])c1ccc2c(c1)-c1ccccc1C2O (stereo unspecified)	none (no result: Mdm2-MdmX inh, Beta apoptosis, Calb FLC, CSC inhib, SKKanGAS inh)
Cc1cc(C)n(-c2cc(O)c(-n3nc(C)cc3C)cc2O)n1	none
CCNC(=S)NCCN1CCCCC1	none (no result: CSC inhib)
O=C(CN1C(=O)S/C(=C/c2cccnc2)C1=O)N1CCOCC1	none
CC1Cc2ccccc2N1C(=O)CSc1nc2c(c(=O)n(C)c(=O)n2C)n1Cc1ccc(F)cc1 (stereo unspecified)	Mdm2-MdmX inh 72 | Mdm2-MdmX conf 47 | FLuc counter 71
